The compounds below were run against T1, Tyrosyl-tRNA synthetase, putative (Trypanosoma cruzi (strain CL Brener)) (UniProt Q4DSP6) (assay: Trypanosoma cruzi tyrosyl tRNA synthetase (TcYRS) _High Tyrosine SOP). Details: 30 µM.
T1 sequence (whole entry): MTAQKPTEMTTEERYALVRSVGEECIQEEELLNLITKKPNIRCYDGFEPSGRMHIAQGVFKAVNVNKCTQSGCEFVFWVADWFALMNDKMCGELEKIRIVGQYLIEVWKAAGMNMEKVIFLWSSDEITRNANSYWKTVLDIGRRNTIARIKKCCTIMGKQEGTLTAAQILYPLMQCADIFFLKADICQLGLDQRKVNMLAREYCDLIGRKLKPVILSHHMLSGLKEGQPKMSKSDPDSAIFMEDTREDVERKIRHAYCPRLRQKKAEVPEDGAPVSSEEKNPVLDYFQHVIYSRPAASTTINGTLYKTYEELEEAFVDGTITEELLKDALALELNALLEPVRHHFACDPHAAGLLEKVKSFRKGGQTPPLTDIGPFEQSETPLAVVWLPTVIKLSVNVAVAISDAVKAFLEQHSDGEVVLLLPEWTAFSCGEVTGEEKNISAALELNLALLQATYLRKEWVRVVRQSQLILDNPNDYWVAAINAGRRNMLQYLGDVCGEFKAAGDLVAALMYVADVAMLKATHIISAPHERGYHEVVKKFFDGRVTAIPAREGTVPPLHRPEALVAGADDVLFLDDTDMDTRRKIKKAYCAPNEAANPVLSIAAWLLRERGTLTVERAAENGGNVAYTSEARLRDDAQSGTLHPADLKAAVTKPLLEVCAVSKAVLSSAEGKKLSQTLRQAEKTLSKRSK
Format: functional
Parameters: scale not given: in the data most compounds retested in dose-response had high values

First: COc1cc(CNCCc2nc(C)cs2)cc2c1OCCO2
Second: Cc1csc(CNC(=O)NCCc2ccc3c(c2)OCCO3)n1
The Percent Effect of the first is lower: 4.41% for the first, 4.76% for the second.

Compared with Cc1ccc(CN(Cc2ccccn2)C2CC(C)(C)NC(C)(C)C2)s1, Cc1ccc(C(=O)N2CCO[C@H]3[C@@H](OCc4ccccn4)CC[C@@H]32)o1 is lower in Percent Effect: 4.3% for the first, -1.06% for the second.

Compared with CCc1ccccc1C(=O)N1CCN(S(C)(=O)=O)[C@@H](C)C1, O=C1COC2(CCN(CC3CC3)CC2)CN1c1ccccc1 is higher in Percent Effect: 1.07% for the first, 9.38% for the second.

Compared with COCCN(Cc1ccc(F)cc1Cl)C(=O)c1ccc(=O)[nH]n1, COc1c(CNCCNC(=O)Cc2ccc(F)cc2)c(C)nn1C is lower in Percent Effect: 2.1% for the first, 1.98% for the second.

Compared with CC(Oc1ccccc1C(F)(F)F)C(=O)NCC(N)=O (stereo not given), CC(C)(C(=O)NCC(N)=O)c1ccccc1F is lower in Percent Effect: 12.9% for the first, 2.1% for the second.

Compared with Cc1cc(-c2cnc(N3CCNC(=O)C3)nc2-c2ccc(C)o2)on1, Cc1nc(C(=O)N2CCCC2c2c(C)nn(C)c2C)ccc1C#N (stereo not given) is lower in Percent Effect: 5.32% for the first, 0% for the second.

Going from COc1ccc(CCN2CCC(N3CCN(C)C3=O)CC2)cc1 to CCOCC(=O)N1C[C@@H](NC(C)=O)[C@H](c2ccc(OC)cc2)C1, the Percent Effect rises from 4.85% to 7.1%.

Compared with CCOC(=O)c1c(NC(=O)CN2CCN(C(C)=O)CC2)sc2c1CCC2, CN1N=C(C(=O)NCc2ccc3c(c2)CCCN3C)CCC1=O is higher in Percent Effect: 4.25% for the first, 6.25% for the second.

Compared with Cc1ccc(CCC(=O)N(C)CCN2CCOCC2)c(C)c1, CCN1CC2(CCNCC2)COc2ccccc2S1(=O)=O is lower in Percent Effect: 6.38% for the first, -7.41% for the second.

Compared with c1cnnc(N2CCCC2CNCc2nc3ccccc3o2)c1 (stereo not given), Cc1noc([C@H]2C[C@@H]3CCN(CC4CC4)C[C@H]3O2)n1 is lower in Percent Effect: 15.6% for the first, -1.06% for the second.

Source: ChEMBL document CHEMBL3988442, “University of Dundee, Small-Polar-MMV Screening Library” (2021)
